Assay outcomes: PubChem, National Center for Advancing Translational Sciences (NCATS)
HepG2 viability = qHTS for Inhibitors of TGF-b: Cytotox Counterscreen; HepG2 CAGA-GFP viability, ATP luminescence, 18 h; Potency, µM (titrated, usually from 46.1 µM), most hits filed as cytotoxic; hit rate 0.76% among 410,000
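CellTiter-Glo luminescence gave cytotoxicity after 18 hours at 37 degrees C. The cells were HepG2 CAGA-GFP in 1% FBS DMEM, stimulated with 500 pg/mL TGF-beta after compound addition. %Activity was normalised to no-cell wells (complete cell-killing) and DMSO (no toxicity), and curves were fitted and classified.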
IL-1B inflam inh = qHTS for Inhibitors of Inflammasome Signaling: IL-1-beta AlphaLISA Primary Screen | THP-1 LPS/ATP IL-1B secretion, AlphaLISA, 16 h; active compounds read low | activity change, % at 57.5 µM | hit rate 4.7% among 360,000 | AID 743279, 2014; in the data active = activity change below about -50%; inconclusive = mostly about -30% to -49%
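THP-1 cells pretreated 1 hr with compounds (up to 57.5 uM final), then stimulated with LPS (250 ng/mL final) plus ATP (1.25 mM final); secreted IL-1B measured by AlphaLISA after 16 hr, decreased signal indicating inhibition.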
S-ASM inh = Inhibitors of Secretory Acid Sphingomyelinase (S-ASM): qHTS; Sphingomyelin phosphodiesterase (Homo sapiens), P17405; placental ASM, HMU-PC fluorogenic substrate, 60 min; Potency, µM (highest dose often 57.5 µM), most hits filed as inhibitors; hit rate 0.006% among 340,000; AID 504937, 2011
Target sequence (P17405 47-631 limits assumed): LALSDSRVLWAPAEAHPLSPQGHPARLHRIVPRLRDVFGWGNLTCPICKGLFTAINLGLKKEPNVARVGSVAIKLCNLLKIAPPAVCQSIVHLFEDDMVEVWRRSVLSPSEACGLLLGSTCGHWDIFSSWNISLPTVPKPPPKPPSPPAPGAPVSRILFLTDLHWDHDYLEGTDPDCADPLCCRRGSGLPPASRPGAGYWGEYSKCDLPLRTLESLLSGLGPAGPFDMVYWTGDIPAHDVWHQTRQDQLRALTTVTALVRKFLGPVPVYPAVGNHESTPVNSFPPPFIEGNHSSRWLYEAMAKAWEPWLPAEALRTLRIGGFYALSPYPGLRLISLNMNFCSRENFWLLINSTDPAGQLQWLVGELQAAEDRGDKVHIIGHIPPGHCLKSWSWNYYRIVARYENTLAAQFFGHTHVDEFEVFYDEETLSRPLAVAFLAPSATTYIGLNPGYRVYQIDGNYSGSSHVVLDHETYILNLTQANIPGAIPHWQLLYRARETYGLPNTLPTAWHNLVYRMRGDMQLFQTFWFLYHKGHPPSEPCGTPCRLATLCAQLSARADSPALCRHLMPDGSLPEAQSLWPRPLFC
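Fluorogenic HMU-PC substrate (9 uM final) is turned over by placental ASM in 60 min at 37 C after a 10 min compound preincubation. Reaction ended by alkaline stop (pH 10), with fluorescence read at 386/447 nm.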
DT40 TDP1 CPT = qHTS for Inhibitors of human tyrosyl-DNA phosphodiesterase 1 (TDP1): qHTS in cells in presence of CPT; chicken DT40 Tdp1-/-;hTDP1 cells + 20 nM CPT, ATP luminescence, 48 h; Potency, µM (titrated, usually from 46.2 µM), most hits filed as inhibitors; hit rate 12% among 420,000; note: nearly all actives have a fitted effect of over 55% in size
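Chicken DT40 Tdp1-/- cells complemented with human TDP1, 400 cells/well, exposed to compounds plus 20 nM camptothecin for at least 48 h at 37 C; viability read as ATP content by CellTiter-Glo luminescence.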
DT40 TDP1 no CPT = qHTS for Inhibitors of human tyrosyl-DNA phosphodiesterase 1 (TDP1): qHTS in cells in absence of CPT; Potency, µM (highest dose often 46.2 µM), most hits filed as inhibitors; AID 686978, 2013; hit rate 15% among 420,000; DT40 Tdp1-/- hTDP1 cells, no CPT, ATP luminescence, 48 h; note: nearly all actives have a fitted effect of over 55% in size
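A cellular qHTS used chicken DT40 cells lacking endogenous Tdp1 but carrying stably transfected human TDP1. Compounds were applied without camptothecin, and cell growth kinetics were judged by ATP-dependent luminescence after ≥48 hr.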
TGFb inhibitor = qHTS for Inhibitors of TGF-b; HepG2 CAGA-GFP TGF-b/SMAD3 reporter, GFP fluorescence, 18 h; TGF-beta stimulated, 500 pg/mL final; Potency, µM (highest dose often 46.1 µM), hits mostly inhibitors; hit rate 1.2% among 410,000; AID 588855, 2011; note: nearly all actives have a fitted effect of over 65% in size
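Using HEPG2 CAGA-GFP reporter cells at 1000 cells/well, we pinned test compounds, stimulated with recombinant TGF-beta (500 pg/mL final) and measured total well GFP after 18 h.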
Numbers stand for hits; . = inactive; ? = inconclusive; / = not tested or not shown; [ ] = remark or other dose. In the library only some 19% were active in any assay of this set; here they are far more common. Unless noted, calls come from the whole dose curve; as a rule, active = well fitted curve in the direction sought with a large enough effect; inconclusive = small, poorly fitted or top-dose-only effect, or another doubt; inactive = no such curve, though single readings can be large; an effect the other way counts as inactive or inconclusive.

SMILES	HepG2 viability	IL-1B inflam inh	S-ASM inh	DT40 TDP1 CPT	DT40 TDP1 no CPT	TGFb inhibitor
CCOC(=O)c1cccc(NC(=O)CCc2nc3cccnc3n2-c2ccccc2)c1	.	/	/	.	.	.
O=C(Cn1cc(C(F)(F)F)cc(Cl)c1=O)Nc1ccc(N2CCOCC2)cc1	.	.	.	.	.	.
c1csc(Cn2c(-c3cccs3)nc3ccccc32)c1	.	.	.	?	.	.
COc1ccc(Cl)cc1NC(=O)CCC(=O)N1CCOc2ccccc21	.	/	/	?	?	.
COc1ccccc1NS(=O)(=O)c1cc(NC(=O)c2ccco2)ccc1N1CCOCC1	.	.	.	?	?	?
O=C(N/N=C/c1ccc(OC2CSC2)cc1)c1ccc(CN2CCOCC2)cc1	.	.	.	.	?	.
CCCS(=O)(=O)c1nnnn1-c1cccc(OC)c1	17.8µM	-67.0	.	3.66µM	5.17µM	?
COCCNc1oc(-c2ccccc2)nc1S(=O)(=O)c1ccc(Br)cc1	.	/	/	?	?	?
O=C(Nc1ccc(S(=O)(=O)N2CCCC2)cc1)c1ccc(CN2CCc3ccccc3C2)cc1	.	.	.	8.2µM	4.1µM	?
CCOc1cccc(/C=N/Nc2ccc(S(=O)(=O)N(CC)CC)cn2)c1O	.	.	.	0.16µM	0.58µM	.
NC(=O)c1ccccc1NC(=O)CN1CCN(Cc2ccc(Cl)cc2Cl)CC1	.	.	.	?	23µM	?
CS(=O)(=O)N1CCCC(c2nc(-c3ccc(S(=O)(=O)NCc4ccccc4)cc3)no2)C1 (configuration not stated)	.	.	.	13µM	10.3µM	.
COc1ccccc1-c1nnc(NC(=O)c2ccc(S(=O)(=O)N3CCCC3)cc2)o1	.	.	.	23.1µM	9.2µM	.
Cc1ccc(CNC(=O)c2cc3sccc3n2Cc2ccc(Cl)cc2)cc1	.	/	/	?	?	?
CN(C(=S)Nc1ccc(Oc2ccccc2)cc1)c1ccc(O)cc1	.	-73.4	.	?	?	?
Nc1ncnc(NCc2ccccc2)c1[N+](=O)[O-]	.	.	.	.	.	.
CCOc1ccc(S(=O)(=O)N2CCN(C(=S)NCc3ccccc3)CC2)cc1	.	.	.	21µM	?	?
Cc1cc(C(=O)COC(=O)c2ccc(Cl)c(S(N)(=O)=O)c2)c(C)n1C1CC1	.	.	.	?	?	.
Cc1ccccc1Nc1scc(-c2ccc(Cl)cc2)[n+]1-c1ccccc1C	.	.	.	18µM	23µM	.
CN(c1ccc(S(=O)(=O)N2CCOCC2)cn1)C1CCCCC1	.	.	.	.	23µM	?
Cc1ccc(Cn2c(-n3nc(C)cc3C)nc3c2c(=O)[nH]c(=O)n3C)cc1	.	.	.	?	.	.
O=C(N/N=C/c1cc(Br)c(O)c(Br)c1O)c1cccnc1	.	.	.	20.6µM	?	.
CCCCCCn1cc(C(=O)OCC)c(=O)c2cc(F)c(F)cc21	.	?	.	?	23µM	.
CCOC(=O)c1c(C)c(C(=O)N2CCc3ccccc3C2)c(C)n1CC	.	.	.	?	25.9µM	.
Cc1cccc(NC(=O)C2CCN(S(=O)(=O)c3ccc4c(c3)NC(=O)CO4)CC2)c1	.	.	.	?	.	.
SMILES	HepG2 viability	IL-1B inflam inh	S-ASM inh	DT40 TDP1 CPT	DT40 TDP1 no CPT	TGFb inhibitor
COc1ccc2oc(=O)c(C(=O)NCCc3ccc(OC)c(OC)c3)cc2c1	.	.	.	.	?	.
CC(C)c1cc(C(C)C)c(S(=O)(=O)NC(c2ccccn2)C23CC2C3)c(C(C)C)c1 (configuration not stated)	/	.	/	?	16µM	/
Cc1ccc(C)n1-c1cc(S(=O)(=O)N2CCOCC2)ccc1N1CCCC1	.	.	.	21µM	26µM	.
COc1ccc(S(N)(=O)=O)cc1C(=O)N1CCCC1	.	.	.	.	.	.
Cc1ccc(/C=N/NC(=O)c2nnn(-c3nonc3N)c2CN(C)c2ccccc2)s1	.	.	?	.	.	.
CN(c1ccc(OCC(=O)Nc2ccccc2C(=O)O)cc1)S(=O)(=O)c1ccc(Cl)cc1	.	.	.	.	.	.
COC(=O)[C@@H]1C[C@@H](NC(=O)c2cnsn2)CN1Cc1ccc(Cl)cc1	/	/	/	.[9.04 µM]	.	/
COc1ccc([C@@H]2[C@@H]3C(=O)N(C(C)(C)C)C(=O)[C@@H]3[C@]3(C)C(=O)N(c4cccc(Cl)c4)C(=O)N23)cc1	.	.	.	.	.	.
COc1ccccc1N(Cc1ccccc1)S(=O)(=O)c1cccc(C(=O)NC2CC(C)(C)NC(C)(C)C2)c1	12.6µM	?	.	18.4µM	18.4µM	.
COc1ccc2c(c1)[nH]c1c(=O)n(/N=C/c3ccc(OC)c(CN4CCCC4)c3)cnc12	.	?	.	?	?	.
Nc1nnc(SCC(=O)NNC(=O)c2ccccc2)s1	.	.	.	.	.	.
O=C(NC(c1ccccc1)C(Cl)(Cl)Cl)c1ccccc1 (configuration not stated)	.	.	.	20.6µM	20.6µM	.
CCc1nc2ccc(C(=O)Nc3cccc(NS(C)(=O)=O)c3)cn2c1N(C)CCCc1ccccc1	.	.	/	?	?	?
Cc1cc(Cl)c(O)c(-n2nc3ccccc3n2)c1	.	.	.	20.6µM	?	.
CN(C)c1ccc(NC(=O)CSc2nc(C3CC3)nc3ccccc23)cc1	.	.	.	?	18.4µM	.
